Screens from PubChem BioAssay.
USP7 block: blocks human USP7 ubiquitin-rhodamine cleavage; Q93009; purified USP7, Ub-rhodamine cleavage fluorescence; inhibition, % at 20 µM; hit rate 0.3% among 47,000
UCHL1 block: human UCHL1 deubiquitinase inhibition. purified UCHL1, Ub-rhodamine cleavage fluorescence. inhibition, % at 20 µM. hit rate 0.2% among 47,000. P09936
USP10 block: inhibitors of human USP10 deubiquitinase; Q14694; purified USP10, Ub-rhodamine fluorescence, 60 min; inhibition, % at 20 µM; hit rate 1.1% among 47,000; AID 1645856
USP8 inh: blocks human USP8 ubiquitin-rhodamine cleavage. P40818. hit rate 4.2% among 47,000. inhibition, % at 20 µM. purified USP8, Ub-rhodamine cleavage fluorescence, 30 min
* = called active by the depositor. Shown are actives, neighbours in structure and some others; about 4.6% of the full set was active somewhere. Cut-off read from the data, not from the text of the source: active = inhibition above about 30%; inactive = the rest.

SMILES	USP7 block	UCHL1 block	USP10 block	USP8 inh
Cn1nc(C(=O)NCc2cccnc2)c2c1-c1ccsc1CC2	1	4	-1	-1
Cc1ccc(C(=O)N(Cc2ccccn2)c2nc3ccc(F)cc3s2)cc1	0	0	-1	0
Cc1ccc(-c2n[nH]c3c2C(c2ccccc2F)N(c2ccccc2)C3=O)cc1 (configuration not stated)	12	-1	26	71*
CCCCNC(=O)c1cc(=O)nc2sc(N3CCC(C)CC3)nn12	-9	-2	-2	-2
O=C(c1ccc(F)cc1)[C@@H]1[C@H](C(=O)Nc2ccc(Cl)cc2)N2c3ccccc3C=CC2[C@@]12C(=O)Nc1ccccc12 (some centres not stated)	-71	-59	-2	-189
CN1[C@@H](CCC(=O)N2CC[C@@H](O)C2)CNC(=O)[C@@H]2[C@H]1CCN2C1CCCCC1	-6	-2	-3	-7
CCOC(=O)CSc1nc2nccnc2c(=O)n1Cc1ccccc1Cl	1	2	-2	-41
CC(=O)c1cccc(NC(=O)C2c3ccccc3C(=O)N(C3CCCC3)C23CCCCC3)c1 (configuration not stated)	-10	-9	-8	65*
Cc1cc(C)c(S(=O)(=O)Nc2cc(C(=O)O)ccc2N2CCN(C)CC2)c(C)c1	-11	1	-2	77*
O=C(NC1CCCCC1)C1CCN(C(=O)c2cc(-c3ccncc3)n[nH]2)CC1	4	4	0	22
COc1ccc(NC(=O)Cn2cc(C(=O)c3ccccc3)c(=O)c3cc(Cl)ccc32)cc1OC	7	6	33*	15
CCCc1cc(C2CCCN2C(=O)c2cc(C3CCCCC3)no2)no1 (configuration not stated)	-6	2	-1	-6
CCN(CC)C(=O)Cn1cc(C(=O)C(=O)NCc2ccccc2)c2ccccc21	-19	-5	7	-6
O=C(Nc1ccc2c(c1)OCO2)c1cncc(NS(=O)(=O)c2ccccc2)c1	-33	21	0	70*
CCc1nnc(-c2ccc3ccn(CC(=O)N4CCN(c5ccccn5)CC4)c3c2)o1	-12	17	33*	92*
COc1ccc(/C=C/C(=O)Nc2nc3n(n2)C(c2ccccc2)CC(=O)N3)cc1OC (configuration not stated)	11	6	3	79*
COc1cc(NC(=O)c2ccc(Cl)cc2)c(OC)cc1NC(=O)CN1CCOCC1	-10	-3	-2	-19
O=C1C=C(O)c2c(O)cccc2C1=O	-114	23	14	79*
C#CCNC(=O)CC[C@H]1CNC(=O)[C@@H]2[C@@H](CCN2C2CCCCC2)N1C	-7	9	3	42*
CC1(C(=O)NCc2ccccc2)CCC(=O)N1Cc1ccc2c(c1)OCO2 (configuration not stated)	-2	-2	-1	12
COc1ccc(CC(=O)N2CCc3cc(OC)c(OC)cc3C2COc2ccc([N+](=O)[O-])cc2)cc1 (configuration not stated)	-68	4	6	-23
O=C(Cn1cnc(-c2noc(-c3ccncc3)n2)c1)Nc1ccc(F)cc1	-4	-3	-5	2
CCN(CC)c1nc(F)c2c(c1F)S(=O)(=O)CCN2Cc1ccccc1	-1	9	-9	95*
CC1CCc2c(sc(NC(=O)c3cccc(S(C)(=O)=O)c3)c2C(N)=O)C1 (configuration not stated)	12	1	12	75*
Cc1cc2occ(CC(=O)N3CCCCC3c3nnc(-c4cnccn4)o3)c2cc1C (configuration not stated)	-3	2	-1	30*
SMILES	USP7 block	UCHL1 block	USP10 block	USP8 inh
COC(=O)c1cccc2nc3c(C(C)O)cccc3nc12 (configuration not stated)	-1	-5	-5	-20
COc1ccccc1NS(=O)(=O)c1cc(C(=O)NCc2ccncc2)ccc1C	5	6	1	8
O=c1[nH]c2ccccc2c(=O)n1CCc1nc(-c2ccc(F)cc2)no1	2	0	0	-7
O=C(Nc1ccc2c(c1)OCO2)c1cc(CN2CCCC2)on1	-7	5	5	53*
Cc1ccccc1NC(=O)Cn1c(=O)c2c(ncn2C2CCCC2)n(Cc2ccccc2)c1=O	-39	1	7	39*
O=C(CC(c1cccc(F)c1)n1cccc1)Nc1ccc2c(c1)OCO2 (configuration not stated)	-1	6	7	45*
Cc1cccc(CCN2C(=O)CCc3c(C)nc(C4CCCNC4)nc32)c1 (configuration not stated)	33*	4	0	-2
CSc1cccc(C(=O)Nc2ccc(-c3nc4ccccc4[nH]3)cc2)c1	8	5	13	15
O=C(Nc1ccccc1F)C1Cc2ccccc2N1C(=O)c1ccccc1 (configuration not stated)	-4	-4	-6	-6
COc1ccc(-c2ccc3cc(C(=O)O)ccc3c2)cc1C12CC3CC(CC(C3)C1)C2	-13	5	80*	66*
O=C(COC(=O)c1n[nH]c2ccccc12)Nc1ccc(N2CCCCC2)cc1	11	0	4	5
